± gives the standard deviation. A value given as a limit tells only on which side of the number the result lay.

The assay deals with MILI (PIWIL2) piRISC loaded with piRNA #1 (26 nt). As to the kind of experiment: pre-steady-state target cleavage rate (min^-1); guide: piRNA #1 5'p-UGAGGUAGUAGGUUGUAUAGUAUCCA; MIWI and MILI are mouse PIWI proteins and EfPiwi is from a freshwater sponge; tags in brackets are library labels; higher = faster piRNA-guided slicing of the target. Particulars: auxiliary factor: 500 nM mouse GTSF1. The procedure, abridged: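 Cleave-'n-Seq: a transcribed, DNA-blocked target RNA library (0.1 nM) was mixed with 1 nM active affinity-purified piRISC carrying one synthetic guide, with or without 500 nM GTSF1 partner protein, in HEPES–potassium acetate buffer at 33 °C for 0–8 or 0–960 min. Uncleaved targets were sequenced and normalised to depth and to weakly complementary targets. Three trials were pooled, and k3 was capped at 0.0001 min^-1. The pre-steady-state cleavage rate came from a burst-and-steady-state fit.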

Take GGAGAGGAUACUAUACAACUACUACCUCA: the “pre-steady-state target cleavage rate” value is 0.0329 ± 0.0041.

GGAGACCUAACUAUACAACCUACUACACUCA: the “pre-steady-state target cleavage rate” value is 0.168 ± 0.028.

Regarding GGAGACCUAUGAUAUGUUCCUAGUACCUGA, the “pre-steady-state target cleavage rate” value was below 0.0001.

With GGAGUGGAUUCUAUACAACCUACUAGCUCA, the “pre-steady-state target cleavage rate” value stood at 0.0603 ± 0.012.

In the case of GGAGACCUUACUAUACUACGUACUACCUCA, the “pre-steady-state target cleavage rate” value came to 0.0307 ± 0.0046.

Take GGAGACCUAUCUAUACAACGUACUACGUCA: the “pre-steady-state target cleavage rate” value was 0.00657 ± 0.0026.

GGAGACCUAUGUAUAUCAACCUACUACCUCA: the “pre-steady-state target cleavage rate” value came out at 0.00312 ± 0.0027.

As to GGAGACCUAUUUAUACAACCUACUACCUCA, the “pre-steady-state target cleavage rate” value was found to be 0.0657 ± 0.02.

For the sequence GGAGACCUAUGAUAACAACCUACAUACCUCA, the “pre-steady-state target cleavage rate” value came out at 0.00403 ± 0.002.

GGAGACCUAUGUAUACAACCUUCUACCACA: the “pre-steady-state target cleavage rate” value came out at 0.00445 ± 0.0026.

As to GGAGACCUAUGUAUACUACCUACUUCCUCA, the “pre-steady-state target cleavage rate” value is 0.0346 ± 0.0069.

For the sequence GGAGACCUUACUAUACAACCUAAUACCUCA, the “pre-steady-state target cleavage rate” value amounted to 0.102 ± 0.014.

Turning to GGAGACCUAUCUAUCCAACCUACUACCUCA, the “pre-steady-state target cleavage rate” value came out at 0.0742 ± 0.0096.

As for GGAGACGAUACUAAAGAACCUACUACCUCA, the “pre-steady-state target cleavage rate” value turned out to be 0.166 ± 0.011.

On to GGAGACCUAACUAUUCAAGCUACUACCUCA, for which the “pre-steady-state target cleavage rate” value worked out at 0.217 ± 0.027.

Regarding GGAGACCUAUGUAUACAACCUACGACCUCA, the “pre-steady-state target cleavage rate” value is 0.0402 ± 0.0075.

For the sequence GGAGACCUUAGUAUACAACGUACUACCUCA, the “pre-steady-state target cleavage rate” value was found to be 0.0124 ± 0.0037.

On to GGAGACCAUACUAUACAACCUACUACGUCA, for which the “pre-steady-state target cleavage rate” value came to 0.116 ± 0.017.

Take GGAGACCUAUGUUUACUACCUACUACCUCA: the “pre-steady-state target cleavage rate” value came out at 0.00553 ± 0.0021.

Turning to GGAGACCAUACUAUACUACCUUCUACCUCA, the “pre-steady-state target cleavage rate” value is 0.0171 ± 0.0044.

For GGAGACCUAUGUAUACAACCUACUACCCCA, the “pre-steady-state target cleavage rate” value was found to be 0.045 ± 0.011.

For GGAGACCUAACUAUUCAACCUACAACCUCA, the “pre-steady-state target cleavage rate” value was 0.129 ± 0.021.

Consider GGAGACCUAUCUAUACAACGUACAACCUCA, for which the “pre-steady-state target cleavage rate” value amounted to 0.0149 ± 0.0048.

As for GGAGACCUAUGAUUACAACCUACCUACCUCA, the “pre-steady-state target cleavage rate” value worked out at 0.00646 ± 0.0028.

As for GGAGACCUAUGUAUACAACCUACUACGUCA, the “pre-steady-state target cleavage rate” value amounted to 0.0197 ± 0.0037.

Turning to GGAGACCUAACUAUACAACCUACUUGCUCA, the “pre-steady-state target cleavage rate” value came out at 0.18 ± 0.062.

As to GGAGACCUUACUAUACAAGCUACUACGUCA, the “pre-steady-state target cleavage rate” value was found to be 0.203 ± 0.029.

For GGAGACCAUACUAUACAUCGUACUACCUCA, the “pre-steady-state target cleavage rate” value was found to be 0.0535 ± 0.0071.

As for GGAGACCUUACUAUACAAACUACUACCUCA, the “pre-steady-state target cleavage rate” value was 0.204 ± 0.014.

As to GGAGACCAUACUUUACAAGCUACUACCUCA, the “pre-steady-state target cleavage rate” value stood at 0.199 ± 0.017.

As to GGAGACCUAUGAAUACAUCCUACUAGCUCA, the “pre-steady-state target cleavage rate” value was determined as 0.00797 ± 0.0028.

On to GGAGACCUUACUAUACAACCUAUCUACCUCA, for which the “pre-steady-state target cleavage rate” value came to 0.0976 ± 0.011.

With GGAGUGGAUACUAUACAACCUGCUACCUCA, the “pre-steady-state target cleavage rate” value is 0.0658 ± 0.0067.

With GGAGACCUAUCUAUAGAACCUACUACCUCA, the “pre-steady-state target cleavage rate” value turned out to be 0.0821 ± 0.013.

GGAGACCUAUGAUUACAACCUACUACCCUCA: the “pre-steady-state target cleavage rate” value is 0.00361 ± 0.0029.

As to GGAGACCAUACUAAACAACCUACUAGCUCA, the “pre-steady-state target cleavage rate” value came out at 0.165 ± 0.03.

GGAGACCAUACUAUACUAGCUACUACCUCA: the “pre-steady-state target cleavage rate” value was 0.182 ± 0.018.

Regarding GGAGACCUAUGAUUACUACCUACUAGCUCA, the “pre-steady-state target cleavage rate” value worked out at 0.0036 ± 0.0032.

For GGAGACCUAACUAUACAACCUAUCUACCUCA, the “pre-steady-state target cleavage rate” value amounted to 0.11 ± 0.024.

Turning to GGAGACCUAACUAUUCAACCUACUAGCUCA, the “pre-steady-state target cleavage rate” value turned out to be 0.089 ± 0.024.

GGAGACCUAUGAUAACAACCUCCUACCUCA: the “pre-steady-state target cleavage rate” value came to 0.00522 ± 0.0021.

Consider GGAGACCUAUGAUAUGUACCUACUGACCUCA, for which the “pre-steady-state target cleavage rate” value is below 0.0001.

As for GGAGACCUUACUAUACAACCUACCUACCUCA, the “pre-steady-state target cleavage rate” value stood at 0.148 ± 0.015.

As to GGAGACCUAUCUAAACAAGCUACUACCUCA, the “pre-steady-state target cleavage rate” value is 0.176 ± 0.019.

Take “GGAGACCUAUGAUAACAACCUACAUGGAGA [g8:g16:cont:t1A]”: the “pre-steady-state target cleavage rate” value is below 0.0001.

With GGAGACCUAUGAAUACAUCCUACUACCACA, the “pre-steady-state target cleavage rate” value was 0.0133 ± 0.0041.

In the case of GGAGACCUAACUUAACAACCUACUACCUCA, the “pre-steady-state target cleavage rate” value is 0.0309 ± 0.012.

Regarding GGAGACCUAUGAUUACAACCUACUACCUGCA, the “pre-steady-state target cleavage rate” value was found to be 0.00769 ± 0.0026.

Turning to GGAGACCUAACAAUACUACCUACUACCUCA, the “pre-steady-state target cleavage rate” value turned out to be 0.0399 ± 0.013.

Regarding GGAGACCUAUGAUAUGUUGGUACUACGAGA, the “pre-steady-state target cleavage rate” value was below 0.0001.

Take GGAGACCUAUGUAUACAACCUACUACGUGA: the “pre-steady-state target cleavage rate” value amounted to 0.0238 ± 0.0053.

Turning to GGAGACCUAUCUAUUCAACCUACUACGUCA, the “pre-steady-state target cleavage rate” value amounted to 0.0451 ± 0.0089.

For GGAGACCUAUCUAUACUAGCUACUACCUCA, the “pre-steady-state target cleavage rate” value is 0.0865 ± 0.011.

Turning to GGAGACCUAUCUAUAGCAACCUACUACCUCA, the “pre-steady-state target cleavage rate” value was 0.0831 ± 0.016.

With GGAGACCUAACUAUACAAGCUACUAGCUCA, the “pre-steady-state target cleavage rate” value was 0.159 ± 0.042.

For the sequence GGAGACCUAUGAUAUGAACGUUCUACCUCA, the “pre-steady-state target cleavage rate” value was below 0.0001.

For GGAGACCUUACUAUACAACGUAGUACCUCA, the “pre-steady-state target cleavage rate” value amounted to 0.015 ± 0.0045.

GGAGACCUAACUUUUCAACCUACUACCUCA: the “pre-steady-state target cleavage rate” value is 0.0456 ± 0.014.

With GGAGACCUUAGUAUUCAACCUACUACCUCA, the “pre-steady-state target cleavage rate” value came out at 0.089 ± 0.011.

On to GGAGACCUAACAAUUCAACCUACUACCUCA, for which the “pre-steady-state target cleavage rate” value came out at 0.0406 ± 0.013.

Take GGAGACGAUAGUAUACUACCUACUACCUCA: the “pre-steady-state target cleavage rate” value worked out at 0.148 ± 0.012.

With GGAGUGCAUACUAUACUACCUACUACCUCA, the “pre-steady-state target cleavage rate” value came to 0.161 ± 0.0089.

Regarding GGAGAGGAUACUAUACAACCUACAUGCUCA, the “pre-steady-state target cleavage rate” value is 0.00576 ± 0.003.

On to GGAGACCUAUGUAUAGUACCUACUACCUCA, for which the “pre-steady-state target cleavage rate” value was determined as 0.013 ± 0.0027.

With GGAGAGCAUACAAUACAACCUACUACCUCA, the “pre-steady-state target cleavage rate” value was 0.206 ± 0.017.

Consider GGAGACCAUACUAUACUUGCUACUACCUCA, for which the “pre-steady-state target cleavage rate” value worked out at 0.0454 ± 0.0044.

The values are drawn from the supplement of paper PMC10338343.
